The test system of this experiment is PXR:RXRa (NR concentration 270 nM, RXRa partner concentration 90 nM). The experiment is described as follows: PBM binding z-score (relative to random genomic background probes); higher = stronger binding; sequences stand for … in GC…GCGATTGACAGCGTAGAATGAAGG
In short, it runs like this: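 Scanned fluorescence from custom Agilent 4×180K protein-binding microarrays was regression-normalized. Binding z-scores use random background probes as reference. Ligand-free nuclear receptor dimers were incubated on the arrays for 1 h and detected with antibodies against each partner (one per run).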
Take CCTAGCAGGCCAATCTGGGTGACTCAAGGCTTGA: the PBM binding z-score was -0.581. In turn, CGAACTAGGTCAGAACTGGACAGTGAAGGATGAT came in with a PBM binding z-score of 0.313.

GGAACGAGGGCATTCGAGTTGATGGCATGGCGAT registered a PBM binding z-score of 3.26. With TCAGACAGGTGAAGGTAACTCCGGTACGCAGTCG the figure was 0.475; with CGTCCCAGGTCAATGCTAGGTCAGTGAAAGCATT, 3.21. For TCATATAGGTAAACAGGTGGAAGTCCGTAAGTTA, the PBM binding z-score came out at 0.46. Consider CCAGACAGGTGAAAGGTAACCCAGTCTGGTACGC, for which the PBM binding z-score came to 0.694. The figure for CTACCAAGCTGAACAAGGTCGTTGATTACTATTC is 1.39; for GGAACGAGGGCGTTCGAGTTGATAGCATGGCGAT it is 1.88; for CAGCCTAGGTCTGGGCCAGTATAGGAGGAACGTT it is -0.944.

In turn, GGAGACAGGTGAAACGCAGGTAACTCAGGGTGGC returned a PBM binding z-score of -0.298.

Sequence TAGCCTAGGTCATGGGCCGGTATACCACGCGAAC gave a PBM binding z-score of 1.8. Sequence CAAACTCGGTCACAGAGGTCAAAGTCCGTGCGTA registered a PBM binding z-score of 6.25. On to CCTACTGCGCCACGAAAGGTCATTGATTCAGTGA, for which the PBM binding z-score is 5.41. The figure for GCGTACGGGTCAAAGGTTATAGCATGAATAGAAT is 6.11. In turn, CCATACGGGTCACGAGGTTATAGCACGACGAGCG registered a PBM binding z-score of 4.5.

TCATATAGGTAAATGCTAGGTGAAATTCCGATCT returned a PBM binding z-score of 0.404. Sequence CGAACGAGGGGATGAGTTGATAGCAAATGCCGAT came in with a PBM binding z-score of -0.392. The sequence GCATATAGGTGATACAAGGTGAAAGTCCGATTGT returned a PBM binding z-score of 0.71. Consider CCGACTGCGGCAAAGGTTACCATACTCAGTACGA, for which the PBM binding z-score was determined as 1.61. The figure for ACTATTAGTTGTGACGAGGGCAACCGATAGGTTG is 0.597; for TCGAGTAGGTTACCAATGGGGCATTCCGCTTTCT it is -0.00662.
